Reference: paper PMC12136788
Residue numbers refer to the chain shown, from its start. The full ranking holds about 5,800 sequences; the median of “enrichment r” is about 0.68, and the highest 2% start at about 11. The sample holds the highest values, similar sequences and a random draw of the others, so the mix is not that of the screen.

T1: UNK ZnF1-6 (called full-length) (human, UniProt Q9C0B0 30-357)
T1 sequence: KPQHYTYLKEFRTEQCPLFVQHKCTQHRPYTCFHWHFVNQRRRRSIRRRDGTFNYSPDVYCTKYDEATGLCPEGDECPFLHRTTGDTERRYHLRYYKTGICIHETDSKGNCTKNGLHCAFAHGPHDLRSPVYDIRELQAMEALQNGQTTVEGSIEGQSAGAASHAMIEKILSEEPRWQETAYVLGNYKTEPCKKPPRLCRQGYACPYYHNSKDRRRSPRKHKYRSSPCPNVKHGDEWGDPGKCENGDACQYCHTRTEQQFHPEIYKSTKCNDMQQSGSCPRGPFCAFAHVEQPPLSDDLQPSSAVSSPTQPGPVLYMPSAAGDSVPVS

B1: chr16:70160055:70160156:+|3pUTR|ENSG00000090857|msi1|total|mutant (ssRNA)
RNA: GGGAGUUCUACAGUCCGACGAUCUUGUGCUCACCACGAAGGAUGGUCUCUGCCUUCUCUUGUCGGUGUAUGCCAUCUGAACCCCGGAACACAAAGUAUAUUGGCCUCAAACGGAGACCCAGGGUUGCCAGUUUUCCGUGGGCCCAACAGAGGAUUGAGCAUCA
B2: chr12:68660398:68660499:+|3pUTR|ENSG00000127314|msi1|FALSE|unique (ssRNA)
RNA: GGGAGUUCUACAGUCCGACGAUCUUGAGGUGGCCAAAUGUAAACUAAAAGCCUUAAUUAAAGUGGUGCAAUUUUGUAUAACUUAGCAUCAGUAGUUCAAUAAAUUUGGAUUGCCAUGCAAGGGCUUGCAUUAUAAUUACUUGCCAACAGAGGAUUGAGCAUCA
B3: chr4:186588032:186588133:-|3pUTR|ENSG00000083857|msi1|FALSE|unique (ssRNA)
RNA: GGGAGUUCUACAGUCCGACGAUCUUUUUUUACUAUAACCAGGGUUUCAUUCUGUCUUUUUCCACUGAAGUGUGACAUUUUGUUAGUACAUUUCAGUGUAGUCAUUCAUUUCUAGCUGUACAUAGGAUGAAGGAGAGAUCAGAUCAACAGAGGAUUGAGCAUCA
B4: chr1:225496770:225496921:-|3pUTR|ENSG00000154380|msi1|FALSE|unique (ssRNA)
RNA: GGGAGUUCUACAGUCCGACGAUCUUUUUUAAUUGCAGACAGUAAUGCAUGUCACACUAAUAUGUAGUGGCCUUUUCAAGGCCUAGUCCCAGGGAAAACAUUUUGUAGAGUAUAGGGGAGUGGGAGGAAGGGGAGGAAUAAUUUCAACAGAGGAUUGAGCAUCA
B5: chr13:45969211:45969312:-|CDS|ENSG00000123200|unk|FALSE|unique (ssRNA)
RNA: GGGAGUUCUACAGUCCGACGAUCGUCCCUGACCGUACAGAGGUGACAGAAGCAGAGCAUACUGCCACCGCCACGACUCCUGGUAGUACCCCUUCUCCUCUAUCUUCUCUUCUUCCUCCUCCACCGCCUGUGGCUACUGCCACUCAACAGAGGAUUGAGCAUCA
B6: ENSG00000107863:be:win_5851|CDS_3pUTR|ENSG00000107863|bound_else_gene|NA|bound_elsewhere_windowed (ssRNA)
RNA: GGGAGUUCUACAGUCCGACGAUCAAAGCAGAGUUUCAUCCCUGUCUUUAAACUGGGGGUAUGUCCACUCUAGCAAGUAAAAAAACUACUGUUACACGUUCCAGUAACUCUGUCAAUAUUUUCUUGUAUCAGAAUUGUUAUUAUCAACAGAGGAUUGAGCAUCA
B7: ENSG00000198589:be:win_7901|CDS|ENSG00000198589|bound_else_gene|NA|bound_elsewhere_windowed (ssRNA)
RNA: GGGAGUUCUACAGUCCGACGAUCCUCGUUCUGAGUCAUAUAUUGGGGGAAAUUGCUACAUUCUCUCAGGGUCACGUGAUGCAACUCUUUUGCUGUGGUAUUGGAAUGGAAAAUGCAGUGGGAUUGGAGAUAACCCAGGCAGUGCAACAGAGGAUUGAGCAUCA
B8: chr13:106491723:106491923:-|3pUTR|ENSG00000125266|msi1|total|mutant (ssRNA)
RNA: GGGAGUUCUACAGUCCGACGAUCCAGACUCAGCUGCUAUACUUAUCACAUUUUAUUAAACACAGGGAAAGCAUUCCGGAGAACCGCAGAGAGCCAAAUCUGACCUAAAAGUUGAAAAGCCAAAGGUCAAACAGGCUGUAAUUCCAACAGAGGAUUGAGCAUCA
B9: chr1:178849534:178851128:-|three_prime_utr|ENSG00000116194|control|control|control (ssRNA)
RNA: GGGAGUUCUACAGUCCGACGAUCCUACACAGAAAGUUUUUAAAAUGAAUUUUACCGUAACUAUAAAAGGGAACCUAUAAAUGUAGUUUCAUCUGUCGUCAAUUACUGCAGAAAAUUAUGUGUAUCCACAACCUAGUUAUUUUACAACAGAGGAUUGAGCAUCA
B10: chr10:16593140:16593241:-|3pUTR|ENSG00000148484|unk|FALSE|unique (ssRNA)
RNA: GGGAGUUCUACAGUCCGACGAUCUUAUUUUUCUUUUCACUCUCUUUCUAAUGCUUCCCACCUUACCUUUUAGAUUCUUUUGCUAGGUGGGAGAUUGUUAUAAGGUCUUUAAACCAUUUCCAUUUGUUUCUUUAACAUUACCAACAACAGAGGAUUGAGCAUCA
B11: chr1:9729969:9730061:-|3pUTR|ENSG00000171603|msi1_unk|total|mutant (ssRNA)
RNA: GGGAGUUCUACAGUCCGACGAUCGUUUUUAUUUUUUCCAAACCCGUGCAUGUAUAAAUAAUGGCAGGAUGGGGGGUACUGUGCCGAUGAUUAACUGACUUUUUAAUAUUUUGUAAAUAAAUCGGAUUCCUUGUGUCCUUUGUGCAACAGAGGAUUGAGCAUCA
B12: chr15:52550141:52550321:-|3pUTR|ENSG00000128989|msi1|FALSE|unique (ssRNA)
RNA: GGGAGUUCUACAGUCCGACGAUCAGAUGUCACUUUAGUAAAAUACCAAUUUAGUUUUACUUGUGGCUUAUCUAGUUAGAACUUAGCAGACUUUACUGGGACAAGUUUACUGCUCUUGUAGGAGCUCCUCUCACAAGUAGUUGUCAACAGAGGAUUGAGCAUCA
B13: chr1:93361585:93361687:+|3pUTR|ENSG00000117505|unk|total|mutant (ssRNA)
RNA: GGGAGUUCUACAGUCCGACGAUCUUUAACUUGCCGUUACCGUUUACUUAUUGUUUUCCGAAUUACUUUUACAUUUUCCCAACCCGAUGGCCCCGAGUCCAACAUUACCUUUUGAGAUGACAUUAUUGUCUCCAUAAUUGAGUGCAACAGAGGAUUGAGCAUCA
B14: chr10:17315694:17315795:-|3pUTR|ENSG00000148488|unk|FALSE|unique (ssRNA)
RNA: GGGAGUUCUACAGUCCGACGAUCCUUCUUCCUCCCUGUCCAUCCCACCCUCGUCCCCAGAAAAUUCCUAAUCUGUUUUUCUAUAGACAUUUACAUUUUUACACUAUAGACUGUUUACAUUUUUUAGAAUUUUAUAUAAAUGGACAACAGAGGAUUGAGCAUCA
B15: chr3:89481969:89482070:+|3pUTR|ENSG00000044524|msi1|FALSE|unique (ssRNA)
RNA: GGGAGUUCUACAGUCCGACGAUCAUAUGUGUUUACUUUAAACUUGUCUUUUCAAAAUAUUACUCAGUUUAUGUUGUACAAUGUAGAUGGCCUCUUACUAAUGUAAAAUGAUUUGUAGUGGAAACAUUUAUAUUUUUAUAAUAACAACAGAGGAUUGAGCAUCA
B16: chr1:9729969:9730061:-|3pUTR|ENSG00000171603|msi1_unk|FALSE|overlapping (ssRNA)
RNA: B11 RNA with C43U, C44A, C83U, C84A
B17: chr1:93361585:93361687:+|3pUTR|ENSG00000117505|unk|FALSE|unique (ssRNA)
RNA: B13 RNA with C33U, C34A, C39U, C40A, C57U, C58A, C83U, C84A, C92U, C93A
B18: chr2:5695263:5695412:+|3pUTR|ENSG00000176887|msi1_unk|FALSE|overlapping (ssRNA)
RNA: GGGAGUUCUACAGUCCGACGAUCUGGUGAUAUAGACCUCAGAGCUGUUAUCUUAGUUUAAAGAUUGUAUAUGUACUGUACUAUAGUAGGACUUUAUGUAUCUCAUACGCUGUGAUGUGGAUGGGGCCCCAGAUGGAAGGUUUGCAACAGAGGAUUGAGCAUCA
B19: chr14:53039561:53039662:-|3pUTR|ENSG00000100523|unk|total|mutant (ssRNA)
RNA: GGGAGUUCUACAGUCCGACGAUCUCAAACUAUAUUUUUGUUACAGCAAACUACAUUCCAUUUGCCUUUAAAUGCUUGCAUUUCCGUUAUUGUACUGGCUACCUGUUUUUGUCUGCCCAGCAUCCUGUUUCCCCUCCUUUUGGACAACAGAGGAUUGAGCAUCA
B20: chr1:162523450:162523604:+|3pUTR|ENSG00000152332|msi1|FALSE|unique (ssRNA)
RNA: GGGAGUUCUACAGUCCGACGAUCAGACUAAGUUGUGCCAGAUGUAAAUCAACCCCUCUUUUAGUUUACUUUAGACUUUGUAUUAGCUCAUCUUUUUUGUAGUAAAUCUAUAGUUUUAAGGUUUCUCAAGAUGUGGCUCUACCUCAACAGAGGAUUGAGCAUCA
B21: chr11:119045269:119045370:-|3pUTR|ENSG00000149428|msi1|FALSE|unique (ssRNA)
RNA: GGGAGUUCUACAGUCCGACGAUCUGUGGUUAAAAAUGGAAACUGUUCUCCUCCCCAGCCCCACUCCCUGUUCCCUACCCAUAUAGGCCCUAAAUUUGGGAAAAAUCACUAUUAAUUUCUGAAUCCUUUGCCUGUGGGUAGGAACAACAGAGGAUUGAGCAUCA
B22: chr1:180885316:180885399:+|3pUTR|ENSG00000143324|msi1_unk|FALSE|overlapping (ssRNA)
RNA: GGGAGUUCUACAGUCCGACGAUCUUGGCAGCCAUUUCUCCCAGCAGUUUUAAAGGAUGAACAUUGGAUUUCAUGCCAUCCCAUAGAAAACCUGUUUUAAAAUUUUAGGGAUCUUUACUUGGUCAUACAUGAAAAGUACACUGCCAACAGAGGAUUGAGCAUCA

Each binder was assayed against T1, UNK ZnF1-6 (called full-length) (assay: nsRBNS (natural sequence RNA bind-n-seq); RBNS binding buffer (assumed for nsRBNS): 25 mM Tris pH 7.5, 150 mM KCl, 3 mM MgCl2, 0.01% Triton X-100, 500 ug/ml BSA, 20 U/ml SUPERase-In, 4 C; UNK is unkempt and MSI1 is Musashi-1; names of the RNAs are library labels; protein concentration not given here; high values mean tight binding).

Row | Binder | binding signal [enrichment R]
1 | B1 | 0.469
2 | B2 | 0.685
3 | B3 | 1.31
4 | B4 | 7.59
5 | B5 | 1.84
6 | B6 | 0.426
7 | B7 | 0.728
8 | B8 | 1.05
9 | B9 | 2.6
10 | B10 | 4.14
11 | B11 | 1.54
12 | B12 | 2.25
13 | B13 | 4.48
14 | B14 | 25.2
15 | B15 | 1.68
16 | B16 | 22
17 | B17 | 152
18 | B18 | 1.36
19 | B19 | 0.468
20 | B20 | 58.2
21 | B21 | 0.528
22 | B22 | 1.91
